The list is not random: actives were taken first. Their share in the collection is about 18%.
TGFb SMAD3 inh – inhibitors of TGF-b signaling; HepG2 CAGA-GFP TGF-b/SMAD3 reporter, GFP fluorescence, 18 h; TGF-beta stimulated, 500 pg/mL final; Potency, µM (series often up to 46.1 µM), for the others: at the highest dose activity, negative = inhibition, actives largely listed as inhibitors; 1.2% of 410,000 active; also: potency is read from the fitted curve at half-maximal effect; % is scaled to controls: 0 for no effect and ±100 for the full control effect; nearly all actives have a fitted effect of over 65% in size
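TGF-beta reporter screen: HEPG2 CAGA-GFP, 1% FBS, 500 pg/mL TGF-beta final, 18 h; per-cell GFP summed per well; curves fitted and categorized by class.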
TDP1 inh – blocks human tyrosyl-DNA phosphodiesterase 1. Q9NUW8. recombinant TDP1, AlphaScreen DNA substrate cleavage. Potency, µM (series often up to 130 µM), without a hit: top-dose activity change, negative = inhibition, actives largely listed as inhibitors. 0.28% of 350,000 active; also: potency is read from the fitted curve at half-maximal effect; % is scaled to controls: 0 for no effect and ±100 for the full control effect; nearly all actives have a fitted effect of over 40% in size
Target sequence (Q9NUW8 whole entry, looked up): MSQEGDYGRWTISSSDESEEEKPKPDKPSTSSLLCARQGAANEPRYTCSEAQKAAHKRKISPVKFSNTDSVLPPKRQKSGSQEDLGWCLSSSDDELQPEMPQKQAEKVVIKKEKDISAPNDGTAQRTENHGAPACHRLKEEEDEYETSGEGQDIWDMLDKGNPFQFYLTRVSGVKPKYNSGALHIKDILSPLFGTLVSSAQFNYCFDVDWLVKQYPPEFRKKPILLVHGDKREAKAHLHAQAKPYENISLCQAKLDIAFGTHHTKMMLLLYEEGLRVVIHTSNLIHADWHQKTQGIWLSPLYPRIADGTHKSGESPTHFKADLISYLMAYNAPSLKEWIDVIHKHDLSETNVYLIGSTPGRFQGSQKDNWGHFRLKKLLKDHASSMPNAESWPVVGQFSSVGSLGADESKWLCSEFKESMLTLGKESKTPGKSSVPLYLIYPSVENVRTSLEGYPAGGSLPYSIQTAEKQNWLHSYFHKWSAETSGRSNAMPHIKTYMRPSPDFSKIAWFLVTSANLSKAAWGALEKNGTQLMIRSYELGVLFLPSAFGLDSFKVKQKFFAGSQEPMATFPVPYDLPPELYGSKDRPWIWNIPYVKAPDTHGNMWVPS
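Enzyme-compound mixtures sat 15 min at room temperature, followed by a 5 min reaction with 15 nM final substrate and 10 min with AlphaScreen beads. Recombinant human Tdp1 was used at 1 nM final.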
HepG2 viability – counter-screen for TGF-b inhibitors: cytotoxicity in HepG2 cells; HepG2 CAGA-GFP viability, ATP luminescence, 18 h; Potency, µM (titrated, usually from 46.1 µM), for inactives: at the highest dose activity change, negative = cytotoxicity, actives largely listed as cytotoxic; 0.76% of 410,000 active; also: potency is read from the fitted curve at half-maximal effect
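HepG2 CAGA-GFP cells (1000/well, DMEM with 1% FBS) received compound, then TGF-beta at 500 pg/mL final, and were incubated 18 hours at 37 degrees C. Viability was read by CellTiter-Glo luminescence. Media-only wells were set as complete cell-killing and DMSO as no toxicity.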
IL1B secr inh – inhibitors of inflammasome signaling (IL-1 beta secretion); THP-1 LPS/ATP IL-1B secretion, AlphaLISA, 16 h; active compounds read low; activity change, % at 57.5 µM; 4.7% of 360,000 active; AID 743279; in the data active = activity change below about -50%; inconclusive = mostly about -30% to -49%; also: % is scaled to controls: 0 for no effect and ±100 for the full control effect
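THP-1 cells pretreated 1 hr with compounds (up to 57.5 uM final), then stimulated with LPS (250 ng/mL final) plus ATP (1.25 mM final); secreted IL-1B measured by AlphaLISA after 16 hr, decreased signal indicating inhibition.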
TDP1 cell CPT – DT40-hTDP1 cell growth loss with CPT. Potency, µM (doses to about 46.2 µM), for the others: top-dose activity change, negative = growth inhibition, hits mostly inhibitors. 12% of 420,000 active. chicken DT40 Tdp1-/-;hTDP1 cells + 20 nM CPT, ATP luminescence, 48 h; also: potency is read from the fitted curve at half-maximal effect; % is scaled to controls: 0 for no effect and ±100 for the full control effect; nearly all actives have a fitted effect of over 55% in size
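Cell growth measured by CellTiter-Glo luminescence after a minimum 48 h, 37 C compound exposure with 20 nM CPT in Tdp1-knockout DT40 cells stably expressing hTDP1, seeded 400/well; qHTS titration format.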
TDP1 cell noCPT – qHTS for Inhibitors of human tyrosyl-DNA phosphodiesterase 1 (TDP1): qHTS in cells in absence of CPT. DT40 Tdp1-/- hTDP1 cells, no CPT, ATP luminescence, 48 h. Potency, µM (titrated, usually from 46.2 µM), for inactives: at the top dose activity change, negative = growth inhibition, actives largely listed as inhibitors. 15% of 420,000 active; also: potency is read from the fitted curve at half-maximal effect; % is scaled to controls: 0 for no effect and ±100 for the full control effect; nearly all actives have a fitted effect of over 55% in size
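Stably hTDP1-transfected Tdp1-null chicken DT40 cells were treated with library compounds minus camptothecin and grown for at least 48 hr at 37 °C, after which cellular ATP was quantified by luminescence.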
* marks the source's active call; other numbers are inactive results; i = inactive; ? = inconclusive; . = not tested or not shown; [ ] = dose if it differs, or a comment. Unless noted, calls follow the shape of the dose curve; as a rule, active = well fitted curve in the direction sought with a large enough effect; inconclusive = small, poorly fitted or top-dose-only effect, or another doubt; inactive = no such curve, though single readings can be large; an effect the other way counts as inactive or inconclusive.

SMILES	TGFb SMAD3 inh	TDP1 inh	HepG2 viability	IL1B secr inh	TDP1 cell CPT	TDP1 cell noCPT
COc1ccc(C(NC(=O)C2CCN(Cc3ccc(Oc4ccccc4)cc3)CC2)c2ccccn2)cc1 (stereo not drawn)	?	.	-28.0%	?	16.4µM*	16.4µM*
CCCNC(=O)C1(C)CCN(C(=O)C2(c3ccc(Cl)cc3)CCCC2)C1 (stereo not drawn)	-8.2%	.	-9.9%	-14.0	?	?
CCc1cccc(C)c1NC(=S)N(Cc1cccnc1)Cc1ccco1	-4.4%	0.0%	-10.8%	1.7	-28.6%	?
CCCCN(CCCC)c1ccc(/C=C2\C=Cc3ccccc32)cc1	3.6%	.	-10.4%	.	-20.8%	-24.0%
CCCCCCCOC(=O)C1=C(C)Nc2ncnn2C1c1cccs1 (stereo not drawn)	-22.5%	7.8%	-7.2%	-10.9	?	13µM*
CCN(CC)CCOC[C@H]1O[C@@H](O)[C@H](OCCN(CC)CC)[C@@H](O)[C@@H]1O	.	.	.	.	-2.3%	-2.5%
NC(=S)N/N=C/c1ccccc1OC(=O)c1cc2ccccc2oc1=O	-13.6%	3.5%	-48.9%	-14.6	?	6.51µM*
COc1cccc(C(C)(O)c2nc(-c3ccc(C)c(C)c3)cs2)c1 (stereo not drawn)	?	.	-31.2%	16.8	?	?
Cc1ccc(NC(=O)CN2C(=O)NC3(CCc4ccccc43)C2=O)cc1 (stereo not drawn)	-10.0%	5.1%	-2.6%	-18.0	-15.0%	10.3%
CCN1CCN(c2ncc3c(n2)CCN(Cc2ccc(C)s2)C3)CC1	-0.2%	1.2%	3.5%	.	?	?
CC(=O)c1ccc(OCc2ccc(C(=O)c3ccccc3)cc2)cc1	-5.7%	-2.7%	6.8%	-60.5*	10.3µM*	8.2µM*
CCN1C[C@@H]2[C@@H]3C(=O)N(Cc4ccccc4)C(=O)[C@@H]3[C@](Cc3ccccc3)(C1=O)N2C(=O)c1ccc(C(F)(F)F)cc1	-1.8%	.	-3.8%	11.3	-9.3%	-15.1%
O=C(NCCc1ccccc1)C(=O)NCC1OCCN1S(=O)(=O)c1ccccc1 (stereo not drawn)	-8.7%	4.3%	4.3%	-9.1	4.6%	-23.8%
Cc1cc(NC(=O)C2CCN(S(=O)(=O)c3ccc(Br)s3)CC2)ccc1Br	?	-2.5%	-10.1%	.	?	16.4µM*
COc1ccc(NC(=O)CCOc2ccccc2C)cc1S(=O)(=O)N1CCCCC1	-12.8%	-0.6%	-9.3%	-60.2*	29.1µM*	18.4µM*
O=C(COc1ccc(/C=N/NC(=O)c2cc3ccccc3o2)cc1Br)Nc1ccccc1	3.55µM*	7.9%	-63.4%	-116.9*	18.4µM*	18.4µM*
CO[C@H]1[C@H](NC(=O)c2ccsc2)c2ccccc2C12CCN(Cc1cc(Cl)ccc1O)CC2	.	.	.	.	-5.4%[9.04 µM]	-6.5%
COc1ccc(/C=C/CN2CCC(Oc3ccc(C(=O)N4CCCCC4)cc3)CC2)cc1	8.3%	4.9%[56.1 µM]	-2.8%	i	?	14.6µM*
N#CC1=C(N)C2=CCCC[C@H]2[C@H](c2ccccc2)C1(C#N)C#N	?	2.7%	-37.7%	-56.2*	?	?
Cc1noc(C)c1CSCC(=O)N(C)CC(=O)Nc1ccc(Cl)cc1	-2.9%	1.8%	-15.0%	44.5	?	?
CSc1ncccc1C(=O)OCC(=O)N1CC(=O)Nc2ccccc21	-0.4%	-0.9%	-3.8%	-6.8	-0.5%	-7.8%
O=C(Nc1cccc(Cl)c1)N1CC2CCCN2c2ccccc21 (stereo not drawn)	-25.6%	11.4%	-15.1%	.	?	?
Cn1c(NC(=O)c2ccc(F)cc2)c(-c2cccs2)c(=O)c2ccccc21	-7.5%	1.4%	3.7%	-57.8*	?	?
O=C(Nc1ccc(Cl)cc1)C1CCN(S(=O)(=O)c2ccc(Br)s2)CC1	12.6µM*	-5.0%	-39.8%	.	?	23.1µM*
Cc1cc(S(=O)(=O)N2CCCC(C(=O)Nc3ccc(C(=O)O)cc3)C2)ccc1Cl (stereo not drawn)	6.0%	5.1%	-0.8%	24.8	4.6%	-9.5%
SMILES	TGFb SMAD3 inh	TDP1 inh	HepG2 viability	IL1B secr inh	TDP1 cell CPT	TDP1 cell noCPT
CN(C(=O)c1ccc(NC(=O)Cc2ccc([N+](=O)[O-])cc2)cc1)C1CC1	0.3%	2.2%	-2.3%	3.1	?	?
O=C(OCC(=O)N1CCCc2ccccc21)c1cnc(Cl)c(Cl)c1	11.6%	-0.6%	0.3%	-84.8*	-8.6%	7.3%
O=C1CCCc2[nH]c3cccc(/C(=C/c4ccccc4)c4ccccc4)c3c21	-30.4%	.	18.2%	-1.0	?	18.4µM*
Cn1c(NCc2ccccc2)nc2cc(-c3cccc(C(F)(F)F)c3)sc2c1=O	4.2%	.	-6.9%	0.0	?	18.4µM*
S=C(NNc1ccnc2cc(Cl)ccc12)Nc1ccc(Cl)cc1Cl	?	.	-18.6%	-86.4*	4.61µM*	3.66µM*
CNC(=O)/C=C1\NC(C)(C)Cc2ccccc21	?	2.0%	-56.5%	6.6	-1.6%	-16.1%
CCCCN(C/C=C/c1ccccc1OC)Cc1ccccc1	-16.7%	.	7.3%	-8.5	?	?
COc1cc(NC(=O)c2cc(S(=O)(=O)N3CCCCC3)c[nH]2)cc(OC)c1	-14.2%	.	6.9%	0.3	-3.8%	-0.1%
Cc1ccccc1OCC(=O)NCC(c1ccc(Cl)cc1)N1CCOCC1 (stereo not drawn)	?	-7.8%	-25.7%	.	20.6µM*	16.4µM*
CCc1nc(CN2CCN(c3ccc(C(F)(F)F)cn3)CC2)c(C)[nH]1	-23.1%	.	-75.4%	-0.3	11.6µM*	6.51µM*
Cc1cnc(C2OCCO2)c2cccc(N)c12	-2.4%	.	-2.7%	-11.7	?	8.2µM*
CCCN1C(=O)C(=O)N(CC(=O)N2c3ccccc3NC(=O)CC2C)C1=O (stereo not drawn)	4.2%	.	-10.9%	12.3	3.4%	1.0%

High-throughput results from PubChem.
